The source of these data is PubChem BioAssay (NCATS).

Inconclusive results are not listed. Entries that show only a call come without a potency. Activity calls are given as the source filed them. The call rests on the fitted dose curve; in most records, active means well fitted inhibition curve with a large enough effect; inconclusive means small, poorly fitted or top-dose-only effect; inactive means flat fitted curve, though single readings scatter. Square brackets hold non-standard residues; d marks the D form. Peptide text beside a SMILES is read from it. Ala(indol-2-yl) = N[C@@H](Cc1cc2ccccc2[nH]1)C(=O)O; Aib = CC(C)(N)C(=O)O

The target in this experiment is Aldehyde dehydrogenase, mitochondrial (Homo sapiens) (UniProt P05091). The experiment can be described thus: qHTS for Inhibitors of the Aldehyde Dehydrogenase Family (ALDH2) Primary screen (AID 2061308). Further: nearly all actives have a fitted effect of over 55% in size. The following applies: ALDH2 enzyme inhibition qHTS, 1536-well; series mostly up to 56 µM. A general note: In qHTS, concentration-response curves come from the screen itself.
As to `OCc1nnc2n1-c1ccc(Cl)cc1C(c1ccccc1Cl)=NC2`, the Potency entry is “inactive”.

Consider `CN(CC[C@H](N)CC(=O)N[C@H]1C=C[C@@H](n2ccc(N)nc2=O)O[C@@H]1C(=O)O)C(=N)N`, for which the activity change, negative = inhibition was -3.48% [at 11.2 µM] (inactive).

With `CCCCOC(=O)c1ccnc2cc(C(OCCN3CCCCC3)c3ccccc3Cl)sc12` (centres undefined), the Potency entry was “inactive”. Still for that read-out and setting: under `CCC(C)(OC(C)=O)C(=O)O[C@H]1[C@H](OC(C)=O)C[C@@H]2[C@@](C)([C@@H]3C[C@H]4C=CO[C@H]4O3)[C@H](C)C[C@H](OC(C)=O)[C@@]2(COC(C)=O)[C@@]12CO2` (some centres undefined) stands “inactive”.

On to `CC(C)(NC(=O)[C@@H](N)Cc1ccc(O)cc1)C(=O)N[C@@H](Cc1cc2ccccc2[nH]1)C(=O)N[C@@H](Cc1ccccc1)C(=O)O` (H-Y[Aib][Ala(indol-2-yl)]F-OH), for which the activity change, negative = inhibition was -1.78% [at 11.2 µM] (inactive). `C=CC(C)(C)C12C=C(O)C(=O)N3/C(=C\c4cnc[nH]4)C(=O)NC31N(OC)c1ccccc12` (centres undefined): the Potency entry is “inactive”. Still for that read-out and setting: under `CCOP(=O)(OCC)Oc1ccc2c(C)cc(=O)oc2c1` stands “inactive”. As for `C[C@H]1O[C@@H](n2cnc3c(N)ncnc32)C[C@@H]1O`, the Potency entry is “inactive”.

Consider `COC1CC(O[C@H]2CC[C@@]3(C)C(=CCC4C3C(O)[C@@H](O)[C@]3(C)[C@@H](C(C)=O)CC[C@]43O)C2)OC(C)C1OC1CC(OC)C(OC2OC(C)C(O)C(O)C2O)C(C)O1` (some centres undefined), for which the Potency result is “inactive”. On the same count and under the same terms, under `C=C[C@H]1CN2CC[C@H]1C[C@@H]2[C@@H](O)c1ccnc2ccccc12` stands “inactive”; under `C/C=C1/CN2CC[C@]34C(=Nc5ccc(OC)cc53)C2C[C@@H]1C4(CO)C(=O)OC` (some centres undefined), “inactive”; under `CCCOC(=O)Cc1ccc(OCC(=O)N(CC)CC)c(OC)c1`, “inactive”. Same read-out and setting: under `C/C=C(\C)C(O)C(C)/C=C(C)/C=C/C/C(C)=C/Cc1nc(OC)c(OC)c(O[C@@H]2O[C@@H](C)[C@H](O)[C@@H](O)[C@H]2O)c1C` (some centres undefined) stands “inactive”; under `CC(=O)OC[C@]12C[C@H](OC(=O)CC(C)C)C(C)=C[C@H]1O[C@@H]1[C@H](O)C[C@@]2(C)[C@]12CO2`, “inactive”; under `COC1CC(O[C@H]2CC[C@]3(C=O)C4CC[C@]5(C)[C@@H](C6=CC(=O)OC6)CC[C@]5(O)[C@@H]4CC[C@@H]3C2)OC(C)C1O[C@@H]1O[C@H](CO)[C@@H](O[C@@H]2O[C@H](CO)[C@@H](O)[C@H](O)[C@H]2O)[C@H](O)[C@H]1O` (some centres undefined), “inactive”.

With `CC(=O)OC[C@]12C[C@H](O)C(C)=C[C@H]1O[C@@H]1[C@H](O)[C@@H](OC(C)=O)[C@@]2(C)[C@]12CO2`, the Potency result is “inactive”.

As for `C=C1CC[C@H]2[C@@H](/C=C(\C)C(=O)[C@@]3(OC(C)=O)C[C@H](C)[C@H](OC(=O)c4ccccc4)[C@@H]3[C@H]1OC(C)=O)C2(C)C`, the Potency result was “inactive”. On the same count and under the same terms, under `C[C@]12CC[C@H](OC3OC(CO)C(O)C(O)C3OC3OC(CO)C(O)C(O)C3O)C[C@@H]1CC[C@@H]1C2CC[C@]2(C)[C@@H](C3=CC(=O)OC3)CC[C@]12O` (some centres undefined) stands “inactive”; under `CN1[C@H]2C[C@H](OC(=O)[C@H](CO)c3ccccc3)C[C@@H]1[C@@H](O)C2`, “inactive”; under `CC(O)(c1ccccc1)C(Cc1ccc(Cl)cc1)n1cncn1` (centres undefined), “inactive”. `C[C@]12CC[C@H](O)C[C@@H]1CC[C@@H]1[C@@H]2CC[C@]2(C)[C@@H](C3=CC(=O)OC3)CC[C@]12O`: the Potency entry is “inactive”.

For the compound `CC1=CC2(O)/C=C/C(C)(O)C(O)C(O)/C=C/C(=O)OC23C(=O)NC(CC(C)C)C3C1C` (centres undefined), the Potency entry was “inactive”. On the same count and under the same terms, under `C[C@]12CC[C@H](O)CC1=CC[C@@H]1C2CC[C@]2(C)[C@@H](C3=CC(=O)OC3)CC[C@]12O` (some centres undefined) stands “inactive”; under `Clc1ccc([C@]23CNC[C@H]2C3)cc1Cl`, “inactive”; under `CCCCCn1cc(C(=O)c2cccc3ccccc23)c2ccccc21`, “inactive”. Still for that read-out and setting: under `C=CC/C=C\C/C=C\CCCCCCCc1cc(O)cc(O)c1` stands “inactive”; under `CN1CCN(c2nc3ccccc3nc2Cl)CC1`, “inactive”. Still for that read-out and setting: next, `CC(=O)OC[C@]12[C@H](OC(C)=O)C(=O)[C@@H]3[C@@H](O)[C@@]14O[C@@]3(C)COC(=O)c1cccnc1[C@@H](C)[C@H](C)C(=O)O[C@@H]([C@H](OC(C)=O)[C@@H]2OC(C)=O)[C@]4(C)O`: “inactive”. For the compound `C[C@H]1CCC[C@H](O)CCC/C=C/c2cc(O)cc(O)c2C(=O)O1`, the Potency entry is “inactive”. On the same count and under the same terms, next, `CC12CCC3C(C1)c1c(cc(O)c(C(=O)c4ccccc4)c1OC3(C)C)O2` (centres undefined): “inactive”; `CC1=CC(=O)[C@@H](O)[C@]2(C)C3[C@@H](O)[C@@H]4OC(=O)[C@@H]([C@H]4C)[C@]3(C)C(=O)C[C@@H]12` (some centres undefined): “inactive”. Still for that read-out and setting: next, `CC(N[C@H]1C[C@H]1c1ccccc1)c1ccc2c(c1)OCCO2` (some centres undefined): “inactive”.

`c1ccc([C@@H]2C[C@H]2NC2CCNCC2)cc1`: the Potency result was “inactive”. The same measure, in the same setting: under `COC1CC(OC2CCC3(C)C(=CCC4C3CCC3(C)C(C(C)OC5OC(COC6OC(CO)C(O)C(O)C6O)C(O)C(O)C5O)CCC43O)C2)OC(C)C1OC1OC(C)C(O)C(OC)C1O` (centres undefined) stands “inactive”; under `CCN1C[C@]2(COC)[C@H](O)C[C@H](OC)[C@]34[C@@H]5C[C@]6(O)[C@H](OC(=O)c7ccccc7)[C@@H]5[C@@](O)([C@H]([C@H](OC)[C@H]23)[C@@H]14)[C@@H](O)[C@@H]6OC`, “inactive”; under `O=C(N[C@H]1CN2CCC1CC2)c1cc2cccc(Cl)c2s1`, “inactive”. For the compound `CC(CCc1ccc(O)cc1)O[C@@H]1O[C@H](CO[C@H]2OC[C@](O)(CO)[C@H]2O)[C@@H](O)[C@H](O)[C@H]1O` (some centres undefined), the Potency result is “inactive”. Still for that read-out and setting: under `CCC1CC2CN3CCc4c([nH]c5ccccc45)C(C(=O)OC)(C2)C13` (centres undefined) stands “inactive”; under `C=C(C)C(=O)O[C@H]1[C@@H]2[C@H](C)C(=O)O[C@@H]2C[C@@H](C)[C@@H]2C=CC(=O)[C@]21C`, “inactive”.
